Among the data in PubChem BioAssay (NCI) are growth values, retold here.

About 83,000 compounds went through this panel and 20% of them were active in at least one assay; those are over-represented in the sample as a whole.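 Single-dose data. Exposure time 48 hours. Values below 10 considered active.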 The source made the active and inactive calls.

The test system of this test is HOP-62 NSCLC. In words: NCI-60 one-dose screen, 48 h (100 = growth as untreated, 0 = no growth, -100 = all killed). To be noted: 10 µM unless noted. The protocol:
Growth inhibition of the HOP-62 human Non-Small Cell Lung tumor cell line is measured as a screen for anti-cancer activity. Cells are grown in 96 well plates and exposed to the test compound for 48 hours. Compounds are tested at a single concentration, which is 10^-5 M for most compounds. The reported endpoint is percent growth (GI% or GIPRCNT), where numbers from 0 - 100% represent growth inhibition, and numbers from -100% - 0 represent cell death. For example, a value of 40 represents 60% growth inhibition. A value of 0 means no net growth occurred over the course of the experiment. A value of -40 indicates 40% of cells at the beginning of the experiment died by the end of the experiment. A value of -100 means all cells are dead at the end of the experiment.
NCI-60 Human Tumor Cell Lines Screen was performed using the standard one-dose NCI protocol, which is described in more detail at https://dtp.cancer.gov/discovery_development/nci-60/default.htm.
Compounds with GIPRCNT values below 10 were considered active. Activity score was based on GIPRCNT using the following formula: […]
Score is 0 for GIPRCNT values of 100 or above, 50 for GIPRCNT values of 0, and 100 for GIPRCNT values of -100.
Consider `CN(C)CCCC1(c2ccc(F)cc2)OCc2cc(-c3cc4ccccc4s3)ccc21` (stereo not given), for which the growth is -65.8% (active). As for `Ic1ccccc1I`, the growth was 90.3% (inactive).

As for `COc1cc(NC(=O)c2cncnc2Nc2ccc3c(ccn3Cc3ccccn3)c2)cc(OC)c1`, the growth is 43.9% (inactive). As for `COc1ccc(NC(=O)Nc2ccc(OCCCCCC(=O)NO)cc2)cc1`, the figure is 102% (inactive); as for `CN1C(=O)/C(=C2\SC(=Nc3ccccc3)N(Nc3ccccc3)C2=O)c2ccccc21`, 88.1% (inactive). As for `CCSc1oc(C)nc1[P+](c1ccccc1)(c1ccccc1)c1ccccc1`, the figure is 21.3% (inactive); as for `Cc1ccc(CNc2ccc3nc(CCC(C)C)[nH]c3c2)cc1`, 99.6% (inactive).

Consider `Nc1nc(N)c2c(n1)NC(c1ccc(Cl)cc1)C1CCc3ccccc3C1=N2` (stereo not given), for which the growth is 84.2% (inactive). As for `CC/C=C\C[C@H](O)C/C=C1/C(=O)C=C[C@@H]1C/C=C\CCCC(=O)O`, the figure is 96.9% (inactive); as for `O=c1nc(-c2ccccc2)c2cc(-c3ccc(C(F)(F)F)nc3)ccc2[nH]1`, 106% (inactive). As for `CN1CCN(Cc2ccc(NC(=O)c3cncc(C#Cc4cnc(N)c5ccc(F)cc45)c3)cc2C(F)(F)F)CC1`, the figure is 7.94% (active); as for `CSc1nc(C)c([N+](=O)[O-])c(N)n1`, 104% (inactive); as for `O=C(Cc1ccc(/C=C/C(=O)c2ncc[nH]2)cc1)Nc1cc(C(F)(F)F)cc(C(F)(F)F)c1`, 106% (inactive).

On to `CCN1C(=O)N(CC)C2C1NN=c1s/c(=C\c3cnc(C)n3C)c(=O)n12` (stereo not given), for which the growth was 34.4% (inactive). As for `O=C(Cc1ccccc1)Nc1cccc(N=Cc2ccccc2O)c1`, the figure is 115% (inactive); as for `CCn1c(-c2cc3c([nH]c4ccccc43)c(-c3cccc(O)c3)n2)n[nH]c1=S`, 18.3% (inactive). As for `CSC(SC)=C(C#N)c1nc2ccccc2s1`, the figure is 72.5% (inactive); as for `O=C1/C(=C/c2ccc(F)cc2)CN(C(=O)C(Cl)Cl)C/C1=C\c1ccc(F)cc1`, -19.1% (active). As to `O=C(Nc1ncc(Cc2ccccc2)s1)c1ccc2c(c1)OCCCO2`, the growth was 31.9% (inactive).

For the compound `O=C(CCCCCNC(=O)c1cc(=O)c(O)co1)Nc1ccccc1`, the growth was 115% (inactive). As for `Cc1cccc2c1C[C@@]1(C2=O)C(c2ccc(C(C)(C)C)cc2)=NOS1=O` (stereo not given in full), the figure is 90% (inactive). As to `CCOc1c(OC)cc2c(c1O)C(=O)N[C@@H]1[C@@H](O)[C@@H](O)[C@H](O)C[C@@H]21`, the growth was 98.6% (inactive). As for `O=C(/C=C/c1ccccc1)c1ccc(Nc2nc(Nc3ccc(F)cc3)nc(Nc3ccc(Cl)cc3)n2)cc1`, the growth is 102% (inactive). As for `COc1cccc(NCc2nnc(Nc3ccc(Cl)cc3)c3ccccc23)c1`, the figure is -17.1% (active). As for `CCC1S/C(=N\N=C(\C)c2cc3cc(Cl)ccc3o2)N(c2ccccc2)C1=O` (stereo not given), the growth was 100% (inactive). As for `COc1ccc2c(c1)CCc1[nH]nc(-c3cc(OC)c(OC)c(OC)c3)c1-2`, the figure is 12.9% (inactive); as for `COc1cc(/C=N/Nc2ccc(Br)cc2)cc(OC)c1OC`, 93.1% (inactive). As for `CN(CCC(=O)c1ccccc1)CCC(=O)c1ccccc1`, the figure is 100% (inactive); as for `O=C(O)c1cn(C2CC2)c2cc(N3CCN(C(=O)Nc4nc(-c5ccc(Br)cc5)cs4)CC3)c(F)cc2c1=O`, 21.8% (inactive).

Consider `Cc1ccc(CNc2c3ccccc3nc3ccccc23)cc1`, for which the growth is 43.7% (inactive). For the compound `C=C1C(=O)O[C@H]2[C@H]1CC/C(COC(=O)CSCSCC(=O)OC/C1=C/CC[C@@]3(C)O[C@H]3[C@H]3OC(=O)C(=C)[C@@H]3CC1)=C\CC[C@@]1(C)O[C@@H]21`, the growth is 82.7% (inactive). As for `C=C(C)[C@@H]1CCC[C@]2(C(=O)O)CC[C@]3(C)[C@@H](CC[C@@H]4[C@@]5(C)C/C(=C/c6ccncc6)C(=O)C(C)(C)[C@@H]5CC[C@]43C)[C@@H]12`, the figure is 50.4% (inactive). In the case of `O=c1c2ccccc2c(=O)c2c1sc1c(=O)c3ccc(O)cc3c(=O)c12`, the growth is -78.8% (active).

Consider `Cc1cccc(N2CCC(=O)NC2=S)c1`, for which the growth was 110% (inactive). As for `N=c1c(S(=O)(=O)c2ccccc2)cc2c(=O)n3ccccc3nc2n1CC1CCCO1` (stereo not given), the figure is 95% (inactive). As for `C=CCC(CCCC)(C(=O)OCC)C(=O)OCC`, the figure is 111% (inactive); as for `C=C(C)[C@@H]1CC[C@]2(C(=O)N3CCN(C)CC3)CC[C@]3(C)[C@H](CC[C@@H]4[C@@]5(C)CC[C@H](OC(=O)c6ccccc6C(=O)O)C(C)(C)[C@@H]5CC[C@]43C)[C@@H]12`, 98% (inactive). As for `O=C(NNc1cnccn1)c1nc2cc(F)ccc2n2cccc12`, the figure is 15% (inactive). With `C=C1C(=O)O[C@H]2[C@H]1CC/C(COC(=O)/C=C\C(=O)NCc1ccc(Cn3c(=O)sn(CCCl)c3=O)cc1)=C\CC[C@@]1(C)O[C@@H]21`, the growth is 116% (inactive). Regarding `c1ccc2c(c1)CCCc1nnc3nc4ccccc4n3c1-2`, the growth is 34.8% (inactive).
